Test results published in PubChem BioAssay AID624305 (National Center for Advancing Translational Sciences (NCATS), 2012).
Inconclusive results are not listed. A number with no mark means an inactive call. The source made the active and inactive calls. The call rests on the fitted dose curve; in most records, active means well fitted activation curve with a large enough effect; inconclusive means small, poorly fitted or top-dose-only effect; inactive means no such curve, though single readings can be large or run the other way.

Assay: qHTS assay for re-activators of p53 using a Luc reporter: Hit Validation; further: nearly all actives have a fitted effect of over 75% in size; on activation: 0% is about no effect
Settings: p53-responsive luciferase reporter cells, luminescence, H1299 line expressing heat-sensitive Ala138Val p53; series mostly up to 46.1 µM; activation: at the top concentration
In short: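 Hit confirmation with a 1:5 dilution series, at 37 deg C for 24 hrs, in H1299 cells co-expressing temperature-sensitive p53-A138V and p53-responsive luciferase. Nocodazole served as control; luminescence read after 10 min with detection reagent.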
Potency means the concentration at half of the fitted maximal effect.

Row | SMILES | activation | Potency
1 | CC(C)CC(NC(=O)C1CCC(=O)N1)C(=O)NC(CC(C)C)C(=O)N1CCCC1C(N)=O (stereo not drawn) | -19.8% | –
2 | CCN(Cc1ccccc1)C(=O)CN1C(=S)NC(C)(C)CC1C (stereo not drawn) | -15.4% [at 9.22 µM] | –
3 | CC(=O)Nc1ccc(SCC(=O)c2cc(C)n(-c3ccccc3)c2C)cc1 | – | 5.8 µM (active)
4 | CC(C)OC(=O)CCCCCN1C(=O)CSC1=S | 5.73% | –
5 | Cc1occc1C(=O)NN=C1C2CC3CC(C2)CC1C3 | 40.1% | –
6 | Cn1c(=N)n(CC(=O)c2ccc(Cl)c(Cl)c2)c2ccccc21 | – | 0.58 µM (active)
7 | COc1ccccc1-c1c(C)nn2c(C)c(C(C)=O)cnc12 | -1.56% | –
8 | COc1ccccc1C(=O)CC(=O)c1ccccc1 | 2.08% | –
9 | CCCCOC(=O)c1ccc(NC(=O)CSc2nncn2C)cc1 | 41.1% | –
10 | CC1CCCN(C(=O)CN2C(=O)c3ccccc3S2(=O)=O)C1 (stereo not drawn) | – | 23.1 µM (active)
11 | CN(/N=C/c1ccc2c(c1)OCO2)c1ccccc1 | – | 14.6 µM (active)
12 | COc1cc(CNC2CCCCCCC2)c(Br)cc1OCCO | 26% | –
13 | CN(Cc1ccccc1)c1ncnc2ccc(Br)cc12 | -21.4% | –
14 | C/C(=C\COc1ccc2ccc(=O)oc2c1)CC[C@@H](O)C(C)(C)O | 34.9% | –
15 | CN1CCN(C(=O)CCCN2C(=O)/C(=C/c3ccc(Cl)cc3)SC2=S)CC1 | – | 9.2 µM (active)
16 | Cc1cc(C)nc(SCC(=O)OCC(=O)Nc2nc3ccccc3s2)n1 | 24% | –
17 | C#CC(C)(CC)NC(=O)Cn1nnc(-c2ccc(S(C)(=O)=O)cc2)n1 (stereo not drawn) | -1.56% | –
18 | O=C(NNC(=S)NC1CCCCC1)c1cccs1 | 0% | –
19 | CCN(CC)C(=O)CSC(=Nc1ccccc1F)NC#N | – | 14.6 µM (active)

Row | SMILES | activation | Potency
20 | CCn1c(=O)c2ccccc2n(Cc2ccccc2C)c1=O | -7.29% | –
21 | CC(=O)c1ccc(NC(=O)CCc2nnc3ccc(NCc4ccco4)nn23)cc1 | – | 11.6 µM (active)
22 | O=C(CN1C(=O)NC2(CCCc3ccccc32)C1=O)c1ccc(F)cc1 (stereo not drawn) | -10.9% | –
23 | COc1ccc(N2CCN(CC(=O)Nc3ccc(C)cc3)CC2)cc1 | -1.56% | –
24 | COc1ccccc1C(=O)O/N=C(\N)c1ccccc1Cl | -84.4% | –
25 | Cc1c(C(=O)N(C)c2ccccc2Cl)cnn1-c1ccccc1 | 0.521% | –
26 | O=C1c2cccc3cc([N+](=O)[O-])cc(c23)C(=O)N1CCN1CCCC1 | 147% | –
27 | Cc1cc(CC(C)C)n(-c2nc3ccccc3c(=O)n2OCC(N)=O)n1 | 26% | –
28 | COc1ccc(-c2cc3ccc(F)cc3cn2)cc1 | – | 0.92 µM (active)
29 | Cc1ccc(NC(=O)c2ccc3nc[nH]c3c2)cc1C | – | 23.1 µM (active)
30 | c1ccc(-c2cc3cc4c(cc3cn2)OCO4)cc1 | – | 11.6 µM (active)
31 | O=c1[nH]c2ccc(N/C(=N/S(=O)(=O)c3ccccc3)c3ccccc3)cc2[nH]1 | 30.2% | –
32 | COCCn1c(SCC(=O)c2c(N)n(C3CC3)c(=O)[nH]c2=O)nnc1-c1cccc(C)c1 | -7.81% | –
33 | O=C(CSCC(=O)Nc1cccc([N+](=O)[O-])c1)Nc1ccccc1 | -1.56% | –
34 | O=C(/C=C/c1ccco1)Nc1ccc2nn(-c3ccccc3)nc2c1 | 22.4% | –
35 | Cc1ccc(C2C(C#N)=C(N)Oc3cc4c(cc32)OCO4)cc1 (stereo not drawn) | 27.1% | –
36 | CC1CCN(C2=C(NS(=O)(=O)c3ccc(Br)cc3)C(=O)c3ccccc3C2=O)CC1 | 35.9% | –
37 | c1ccc2nc(-c3ccc(N4CCOCC4)cc3)ccc2c1 | – | 0.164 µM (active)
38 | Cc1ccnc(NC(=S)NC(=O)c2cccs2)c1 | – | 0.082 µM (active)
